# Source: the supplement of paper PMC11628255, “Interference of metal ions on the bioluminescent signal of firefly, Renilla, and NanoLuc luciferases in high-throughput screening assays” (Frontiers in Chemistry, 2024)
# ± gives the standard deviation of the averaged measurements.
# Tested on: Renilla luciferase (RLuc)
# Assay: residual bioluminescent signal relative to negative control without GSH; higher = less interference (more residual luciferase signal)
# Conditions: screening conditions buffer
# Method: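 Selected metal salts at 3-4 concentrations tested on purified FLuc, NLuc or RLuc in screening buffer with 0, 0.2 or 2 mM glutathione added; 10 min enzyme pre-incubation at RT, luminescence 10 min after substrate. Signal normalised to negative control without GSH (% N_VALUE); triplicate wells.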
# [1] = metal salt concentration 0.2 mM, glutathione 0 mM
# [2] = metal salt concentration 0.2 mM, glutathione 0.2 mM
# [3] = metal salt concentration 0.2 mM, glutathione 2 mM
# [4] = metal salt concentration 1 mM, glutathione 0 mM
# [5] = metal salt concentration 1 mM, glutathione 0.2 mM
# [6] = metal salt concentration 1 mM, glutathione 2 mM
compound,measurement,setting,value
O=[N+]([O-])[O-].[Ag+] [silver nitrate],residual bioluminescent signal,"metal salt concentration 0.002 mM, glutathione 0 mM",116 ± 9.8%
same,residual bioluminescent signal,"metal salt concentration 0.002 mM, glutathione 0.2 mM",109 ± 15%
same,residual bioluminescent signal,"metal salt concentration 0.002 mM, glutathione 2 mM",165 ± 28%
same,residual bioluminescent signal,"metal salt concentration 0.0684 mM, glutathione 0 mM",49.2 ± 15%
same,residual bioluminescent signal,"metal salt concentration 0.0684 mM, glutathione 0.2 mM",115 ± 7.6%
same,residual bioluminescent signal,"metal salt concentration 0.0684 mM, glutathione 2 mM",160 ± 13%
same,residual bioluminescent signal,[1],5.26 ± 2.6%
same,residual bioluminescent signal,[2],119 ± 16%
same,residual bioluminescent signal,[3],174 ± 13%
same,residual bioluminescent signal,[4],2.52 ± 2%
same,residual bioluminescent signal,[5],102 ± 13%
same,residual bioluminescent signal,[6],171 ± 12%
O=[N+]([O-])[O-].O=[N+]([O-])[O-].[Cu+2] [copper(II) nitrate],residual bioluminescent signal,"metal salt concentration 0.1 mM, glutathione 0 mM",90.5 ± 7.6%
same,residual bioluminescent signal,"metal salt concentration 0.1 mM, glutathione 0.2 mM",101 ± 3.8%
same,residual bioluminescent signal,"metal salt concentration 0.1 mM, glutathione 2 mM",115 ± 12%
same,residual bioluminescent signal,"metal salt concentration 0.132 mM, glutathione 0 mM",79.1 ± 10%
same,residual bioluminescent signal,"metal salt concentration 0.132 mM, glutathione 0.2 mM",88.3 ± 16%
same,residual bioluminescent signal,"metal salt concentration 0.132 mM, glutathione 2 mM",135 ± 20%
same,residual bioluminescent signal,[1],107 ± 14%
same,residual bioluminescent signal,[2],98.8 ± 24%
same,residual bioluminescent signal,[3],120 ± 19%
same,residual bioluminescent signal,[4],2.29 ± 2.2%
same,residual bioluminescent signal,[5],27.7 ± 5.2%
same,residual bioluminescent signal,[6],122 ± 20%
O=[N+]([O-])[O-].O=[N+]([O-])[O-].[Zn+2] [zinc nitrate],residual bioluminescent signal,[4],112 ± 18%
same,residual bioluminescent signal,[5],116 ± 25%
same,residual bioluminescent signal,[6],158 ± 11%
same,residual bioluminescent signal,"metal salt concentration 2.5 mM, glutathione 0 mM",104 ± 9.8%
same,residual bioluminescent signal,"metal salt concentration 2.5 mM, glutathione 0.2 mM",110 ± 13%
same,residual bioluminescent signal,"metal salt concentration 2.5 mM, glutathione 2 mM",110 ± 6.2%
same,residual bioluminescent signal,"metal salt concentration 4.13 mM, glutathione 0 mM",89.4 ± 5%
same,residual bioluminescent signal,"metal salt concentration 4.13 mM, glutathione 0.2 mM",96.3 ± 13%
same,residual bioluminescent signal,"metal salt concentration 4.13 mM, glutathione 2 mM",46.9 ± 19%
same,residual bioluminescent signal,"metal salt concentration 10 mM, glutathione 0 mM",2.06 ± 0.69%
same,residual bioluminescent signal,"metal salt concentration 10 mM, glutathione 0.2 mM",4.57 ± 0.79%
same,residual bioluminescent signal,"metal salt concentration 10 mM, glutathione 2 mM",2.74 ± 2.1%
